This is a sample that favours compounds with a hit; in the whole collection about 2.1% have one here.
uPA surface inh: cell surface uPA generation inhibition; cell surface uPA generation assay, qHTS; Potency, µM (titrated, usually from 38.3 µM), inactives show top-dose activity change, negative = inhibition, usual class: inhibitors; 330,000 compounds, 0.31% hits; AID 540303; active = well fitted inhibition curve with a large enough effect; inconclusive = small, poorly fitted or top-dose-only effect; inactive = no such curve, though single readings can be large or run the other way; tested in mouse RAW 264.7 cells; also: potency is read from the fitted curve at half-maximal effect; % is scaled to controls: 0 for no effect and ±100 for the full control effect; nearly all actives have a fitted effect of over 55% in size
Mito fusion act: blocks mitochondrial division or promotes mitochondrial fusion; 320,000 compounds, 0.23% hits; S. cerevisiae fusion-defective mutant growth rescue, CellTiterGlo 48 h; Potency, µM (highest dose often 46.1 µM), for the others: at the top dose growth rescue (activation), hits mostly activators; also: potency is read from the fitted curve at half-maximal effect; % of control where 0% means no effect; nearly all actives have a fitted effect of over 45% in size
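Read-out: ATP-based luminescence (CellTiterGlo, 10 min ambient) reporting growth of fusion-defective ts yeast after 48 hours at 37C on glycerol/ethanol YPEG medium in the presence of compound.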
Giardia killer: Giardia lamblia killing | Giardia lamblia trophozoite viability | activity change, % at 7.66 µM, hits read low | 340,000 compounds, 0.15% hits; in the data active = activity change below about -80%; inconclusive = between about -30% and that limit;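 also: parasites exposed to compound for two days anaerobically before the ATP read; % is scaled to controls: 0 for no effect and ±100 for the full control effect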
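Luminescent ATP signal served as the viability read-out, measured 15-30 min after adding ATP detection reagent to trophozoites that had been incubated with compounds for 48 hrs at 37 deg C anaerobically at 100 cells/well.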
p53 reactivation: restores transcriptional activity of mutant p53; H1299 p53-A138V BP100-luciferase reporter, luminescence, 24 h; Potency, µM (top dose mostly 92.2 µM), for the others: at the highest dose activity change, positive = activation, actives largely listed as activators; 320,000 compounds, 0.063% hits; also: potency is read from the fitted curve at half-maximal effect; % of control where 0% means no effect; nearly all actives have a fitted effect of over 45% in size
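p53-null H1299 cells stably carrying temperature-sensitive p53-A138V and a BP100-luciferase reporter were pinned with compounds (4-point, 1:5 series) and held 24 hrs at 37 deg C. Luminescence was read 10 min after detection reagent.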
B2AR arrestin: agonists driving beta-arrestin recruitment to human beta2-adrenergic receptor; P07550; beta-arrestin recruitment to beta2AR, cell-based reporter; Potency, µM (top dose mostly 46.1 µM), for the others: top-dose activation, actives largely listed as activators; 330,000 compounds, 0.02% hits;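 also: potency is read from the fitted curve at half-maximal effect; 0% = DMSO controls and full agonism = EC100 isoproterenol or metaproterenol; nearly all actives have a fitted effect of over 65% in size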
Target sequence (P07550 whole entry, looked up): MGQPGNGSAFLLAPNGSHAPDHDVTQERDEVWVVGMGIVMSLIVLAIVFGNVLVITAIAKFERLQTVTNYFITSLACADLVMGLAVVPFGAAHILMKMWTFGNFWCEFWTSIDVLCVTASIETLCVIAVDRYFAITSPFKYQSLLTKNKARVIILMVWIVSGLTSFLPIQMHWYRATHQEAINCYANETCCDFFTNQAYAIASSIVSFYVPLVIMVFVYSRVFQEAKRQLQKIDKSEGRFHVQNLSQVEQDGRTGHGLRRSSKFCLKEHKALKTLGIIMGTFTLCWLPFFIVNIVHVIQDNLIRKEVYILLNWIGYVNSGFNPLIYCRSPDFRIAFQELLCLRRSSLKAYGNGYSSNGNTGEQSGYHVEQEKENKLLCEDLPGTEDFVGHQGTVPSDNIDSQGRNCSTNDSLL
ClpP mod: qHTS Assay for Activators of ClpP; ATP-dependent Clp protease proteolytic subunit (Bacillus subtilis (strain 168)), P80244; purified B. subtilis ClpP, FRET peptide cleavage, 20 min; Potency, µM (top dose mostly 57.5 µM), for inactives: at the highest dose activity change, negative = active; 340,000 compounds, 1.9% hits; AID 651965, 2013; active = well fitted falling curve with a large enough effect; inconclusive = small, poorly fitted or top-dose-only effect; inactive = no such curve, though single readings can be large or run the other way; also: potency is read from the fitted curve at half-maximal effect; the source files actives as falling curves though it sought activators and does not explain the sign; nearly all actives have a fitted effect of over 65% in size
Target sequence (P80244 whole entry, looked up): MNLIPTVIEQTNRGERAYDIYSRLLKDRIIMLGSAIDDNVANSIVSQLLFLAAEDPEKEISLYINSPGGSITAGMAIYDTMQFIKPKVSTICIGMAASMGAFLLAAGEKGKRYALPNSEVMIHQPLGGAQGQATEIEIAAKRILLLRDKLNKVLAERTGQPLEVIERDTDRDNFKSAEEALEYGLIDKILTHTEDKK
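Purified B. subtilis ClpP, 10 microg/mL final in Tris/HCl pH8 with KCl, BSA, glycerol and Tween-20, cleaved an Abz/nitrotyrosine-quenched decapeptide. Fluorescence (ex 320, em 430) was read at 0 and 20 min at room temperature. Delta was normalized to 5.8 microM ADEP and DMSO/no-enzyme controls.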
Starred values were filed as active, the others as inactive; ? = inconclusive; nt = no result given. Unless noted, calls follow the shape of the dose curve; as a rule, active = well fitted curve in the direction sought with a large enough effect; inconclusive = small, poorly fitted or top-dose-only effect, or another doubt; inactive = no such curve, though single readings can be large; an effect the other way counts as inactive or inconclusive.

SMILES	uPA surface inh	Mito fusion act	Giardia killer	p53 reactivation	B2AR arrestin	ClpP mod
CCOC(=O)c1c(C2COc3ccccc3O2)csc1N (configuration not stated)	nt	18%	0	-4%	0%	-1%
CCCn1ccc2c(OCC(=O)Nc3ccc(OC)c(OC)c3)cccc2c1=O	nt	nt	nt	nt	nt	-3%
O=C(CCc1nc2ccccc2[nH]1)N1CCN(C(=O)c2ccco2)CC1	14%	-4%	13	1%	-1%	1%
O=C(NN=Cc1c(O)ccc2ccccc12)c1ccc2c(c1)OCO2	8.9µM*	nt	-5	24%	-1%	-2%
COCCN(C(C)=O)c1nnc(-c2ccccn2)s1	-6%	-4%	9	5%	0%	?
CC1CCN(C2CCN(S(=O)(=O)c3ccc(C(F)(F)F)cc3)CC2)CC1	-4%	11µM*	-5	2%	0%	nt
CCn1c(NCCO)nc2c(c1=O)C(C)(CC)Cc1ccccc1-2 (configuration not stated)	5%	4%	10	-5%	-1%	1%
O=C(Cc1ccccc1)N/N=C/c1ccc([N+](=O)[O-])s1	-10%	-18%	-91*	15%	4%	-2%
CCOC(=O)C1=C(C)N=c2s/c(=C\c3ccc(O)c([N+](=O)[O-])c3)c(=O)n2C1c1ccccc1OC (configuration not stated)	3%	-10%	?	-3%	0%	nt
O=C(CNC(=O)C(c1ccccc1)c1ccccc1)OCC(=O)c1ccc2ccccc2c1	nt	nt	6	nt	nt	6%
O=C(O)c1ccc2c(c1)C1C=CCC1C(c1cc3c(cc1Br)OCO3)N2 (configuration not stated)	?	11µM*	-8	-6%	-1%	-3%
Cc1cccc(NC(=O)Cn2c(=O)n(CC3CCC(C(=O)NCCc4ccccc4)CC3)c(=O)c3ccccc32)c1 (configuration not stated)	nt	nt	nt	nt	nt	-6%
CCOC(=O)Cc1ccc(NC(=O)N(Cc2ccc(OC)cc2)C2CCN(C(C)=O)CC2)cc1	nt	nt	nt	nt	nt	-2%
O=C(CN1C(=O)NC2(CCCC2)C1=O)NCCN1C(=O)S/C(=C\c2ccccc2F)C1=O	2%	1%	-4	0%	-1%	32µM*
COC(=O)c1ccc(COC(=O)CCc2nc(-c3ccccc3)c(-c3ccccc3)o2)cc1	-11%	4%	12	6%	0%	32µM*
COc1ccccc1NC(=O)C1=C(C)Nc2nc(SCc3cc(C)ccc3C)nn2C1c1ccccc1 (configuration not stated)	nt	nt	nt	nt	nt	1%
Cc1ccc(C)c(NC(=O)CCCN2C(=O)C(c3ccccc3)Oc3cccnc32)c1 (configuration not stated)	nt	nt	nt	nt	nt	-1%
COc1ccc(NC(=O)C(c2ccc(OC)cc2)n2c(=O)c(-c3cc4ccccc4[nH]3)nc3ccccc32)cc1 (configuration not stated)	nt	nt	nt	nt	nt	19%
CCn1ccc2cc(S(=O)(=O)N3CCCN(C(=O)Nc4ccc(C)c(F)c4)CC3)ccc21	nt	nt	nt	nt	nt	-15%
Cc1cc2ccccn2c1C(=O)c1ccc([N+](=O)[O-])cc1[N+](=O)[O-]	2%	-8%	-86*	12%	0%	nt
Cc1c(CCC(=O)NCCc2ccccc2F)c(=O)oc2cc(O)ccc12	nt	nt	nt	nt	nt	4%
CCc1ccc2oc(C(=O)NCc3ccncc3)c(C)c2c1	-10%	1%	10	?	0%	28µM*
COc1cccc2sc(Nc3nnc(-c4ccccc4Cl)o3)nc12	?	19%	-11	?	0%	?
O=C(N/N=C/c1sc2ccccc2c1O)c1ccccc1	-9%	-11%	-12	14µM*	0%	-1%
OC(c1nc2ccccc2[nH]1)C(O)c1nc2ccccc2[nH]1 (configuration not stated)	-2%	0%	9	nt	-2%	1%
SMILES	uPA surface inh	Mito fusion act	Giardia killer	p53 reactivation	B2AR arrestin	ClpP mod
CCCCCn1c(=O)[nH]c2cc(C(=O)NCCN3CCOCC3)ccc2c1=O	0%	nt	-7	nt	nt	28µM*
O=[N+]([O-])c1ccc(O)c(/C=N/Nc2nc3ccccc3[nH]2)c1	-13%	-3%	19	25µM*	-1%	-1%
CCCCn1c(=O)n(C)c(=O)c2c3c(sc21)COC(C)(C)C3	-8%	0%	8	-3%	-1%	28µM*
Cc1ccc(-c2nn(-c3ccccc3)cc2CO)o1	-4%	3%	-1	?	-1%	32µM*
COc1ccc(-c2nc3scc(CCNS(=O)(=O)c4cccs4)n3n2)cc1	nt	nt	nt	nt	nt	-1%
CCCCc1ccc(S(=O)(=O)N/N=C(/C)c2ccncc2)cc1	-6%	-2%	-6	-8%	-1%	32µM*
Cc1cc(=O)oc2cc(OC(C)C(=O)O)c(Cl)cc12 (configuration not stated)	7%	-3%	4	-1%	0%	28µM*
CCN1CCN(c2oc(-c3ccc(COc4ccc(C)cc4)o3)nc2C#N)CC1	nt	nt	nt	nt	nt	32µM*
CCOc1ccc(N2CC(C(=O)Nc3ncccc3C)CC2=O)cc1 (configuration not stated)	1%	0%	6	0%	0%	18µM*
O=C(NCC(c1ccc2c(c1)OCO2)N1CCOCC1)C(=O)Nc1ccc(Cl)cc1 (configuration not stated)	nt	-3%	nt	nt	nt	-1%
CC(=O)c1cccc(OC(=O)c2ccccc2)c1	7%	nt	-14	nt	nt	14µM*
Cc1ccc(-c2cc(C(=O)N3CC(C)CC(C)C3)c3ccccc3n2)o1 (configuration not stated)	-4%	5%	0	9%	0%	nt
CC(OC(=O)CCCN=C1NS(=O)(=O)c2ccccc21)C(=O)Nc1ccc(F)c(F)c1F (configuration not stated)	-3%	2%	-3	-7%	-1%	2%
Cn1c(NCCCO)nc2c(c1=O)C1(CCCCC1)Cc1ccccc1-2	7%	25%	-12	-13%	0%	28µM*
CCc1ccc(-c2csc(-c3c[nH]c4ccccc34)n2)cc1	6%	30%	-15	20µM*	0%	?
CCc1ccccc1OCCSc1nnc(-c2cc(OC)c(OC)c(OC)c2)o1	nt	nt	nt	nt	nt	25µM*
CCCC(c1nnnn1CCc1ccccc1)N1CCN(C2CCCC2)CC1 (configuration not stated)	-2%	-4%	5	8%	0%	0.79µM*
Cc1ccc2c(c1)COc1c3ccc(C(=O)N4CCCCC4)cc3nn1-2	-14%	-17%	-19	20%	0%	-6%
Cc1cccc(C)c1NC(=O)C1(C)CN(S(C)(=O)=O)CC(=O)N1CCc1c[nH]c2ccccc12 (configuration not stated)	nt	nt	nt	nt	nt	-4%
CCc1ccc(-c2cn3c(n2)sc2cc(C(=O)NCCC4=CCCCC4)ccc23)cc1	nt	nt	nt	nt	nt	25µM*
CCN(CC)c1ccc(/C=N/NC(=O)Nc2ccccc2)cc1	-18%	-5%	0	?	0%	4%
Cc1ccc(/C=C/C(=O)NC2=NCCS2)cc1	10µM*	14%	-13	?	0%	-1%
CCCn1c(C)nc2c(c1=O)c1nc3ccccc3nc1n2CCC1=CCCCC1	-6%	4%	-1	-7%	0%	32µM*
COc1ccc(N2CCN(S(=O)(=O)CCNC(=O)COc3ccccc3F)CC2)cc1	nt	nt	nt	nt	nt	-1%

Bioassay records deposited in PubChem by National Center for Advancing Translational Sciences (NCATS).
